Data as given in PubChem BioAssay AID977606 (Broad Institute, 2014).
Screen size: about 1,500 compounds; about 430 (29%) were called active. How the calls were made is not given here. Only a sample is shown. Results with a measured potency or affinity are listed apart.

test: glucose-independent GLuc insulin release activation – cell-based, INS-1E, Gaussia luciferase, luminescence, cherry-pick, counter-screen for glucose-dependent insulin secretion activators, dose response (AID 977606); conditions: INS-1E Gaussia luciferase insulin secretion, no glucose, 100% = twice neutral-control luminescence; series mostly up to 35 µM

Row | SMILES | outcome
1 | COc1ccccc1C(=O)N/N=C(\C)CC(=O)Nc1ccc2c(c1)OCCO2 | inactive
2 | COc1ccc(-n2c(=S)[nH]c3cc(C(=O)Nc4ccc(OC)c(OC)c4)ccc3c2=O)cc1 | inactive
3 | C=CCc1ccccc1Oc1cc(OC)nc(N)n1 | inactive
4 | COc1ccccc1CNC(=O)CCNS(=O)(=O)c1ccc2[nH]c(=O)oc2c1 | inactive
5 | COc1ccc(-c2ccc(SCc3ccccn3)nn2)cc1OC | inactive
6 | CC(C)NC(=O)C1(C)CCN1Cc1cccc(C#N)c1 (stereo unspecified) | inactive
7 | CC1(C(=O)NCc2ccccc2)CN(S(C)(=O)=O)CC(=O)N1C1CC1 (stereo unspecified) | inactive
8 | Cc1ccccc1CN(C)Cc1cc(=O)oc2c(C)c(C)ccc12 | inactive
9 | C[C@H]1CN=C(N(C)C)N1CC1CCCC1 | inactive
10 | COc1ccccc1NS(=O)(=O)c1cccc(C(=O)N/N=C/c2c(C)nn(-c3ccccc3)c2N2CCCC2)c1 | inactive
11 | Cc1nn(-c2ccccc2)c(N2CCCC2)c1/C=N/O | inactive
12 | COc1ccc(S(=O)(=O)Nc2cccc(-c3ccc4nncn4n3)c2)cc1F | inactive
13 | CNC(=O)c1[nH]nc2c1CCc1cc(OC)ccc1-2 | inactive
14 | COc1ccc2c(c1)CCc1cc(C(=O)O)sc1-2 | inactive
15 | COc1ccc2c(c1)[C@@]1(OCCC=C[C@H]1C)C(=O)N2CC1CC1 | inactive
16 | CCOc1ccc(C(C)=O)cc1COC(=O)CN1C(=O)NC2(CCCC2)C1=O | inactive
17 | NC(=O)C1CCN(c2nc(-c3ccccc3)nc3ccccc23)CC1 | inactive
18 | CN(Cc1ccccc1)c1ncnc2[nH]ncc12 | inactive
19 | O=C(Nc1ccc(F)cc1)c1cccnc1Oc1ccccc1 | inactive
20 | c1ccc(-c2ccccc2OCCN2CCCCC2)cc1 | inactive
21 | N#Cc1sc2nc3c(c(-c4cccnc4)c2c1N)CCC3 | inactive
22 | Cc1cccc(C)c1NC(=O)C1c2ccccc2OCC(=O)N1CCCN1CCOCC1 (stereo unspecified) | inactive
23 | Cc1ccc(CS(=O)Cc2ccc(C(=O)NCc3ccccc3)o2)cc1 (stereo unspecified) | inactive
24 | Cc1ccc(C(=O)n2nc(-c3cccnc3)nc2N)cc1 | inactive

Row | SMILES | outcome
25 | CC(=O)NCCc1nc2ccccc2n1CCOc1cccc(C)c1 | inactive
26 | COc1ccc(OCC(=O)NNC(=O)Cn2c(=O)cnc3ccccc32)cc1 | inactive
27 | CCCCCCn1c(-c2cccs2)n[nH]c1=S | inactive
28 | CCN1CCN(CC(=O)Nc2ccc(C(C)=O)cc2)CC1 | inactive
29 | COc1ccc(OC)c(-c2nnc3n2N=C(c2ccc(OC)c(OC)c2)CS3)c1 | inactive
30 | CC[C@@H]1CC2=C(C(=O)OC(C)(C)O2)[C@H](c2ccc(F)cc2)O1 | inactive
31 | CCOC(=O)c1sc2nc(-c3ccccc3)ccc2c1N | inactive
32 | C#Cc1cccc(-n2nnc(C(=O)OC)c2-c2ccccc2)c1 | inactive
33 | Cc1cc(-c2ccccc2)n2nc(N)nc2n1 | inactive
34 | CNC(=O)C1CC(=O)N(c2ccc(OCC(=O)Nc3ccccc3)cc2)C1 (stereo unspecified) | inactive
35 | CCCc1cc(=O)oc2cc(OCC(=O)NC3CCN(Cc4ccccc4)CC3)ccc12 | inactive
36 | Cc1ccc2c(c1)c(-c1ccccc1)nc1nncn12 | inactive
37 | CCC(CC)NC(=O)c1ccccc1Oc1ccccc1 | inactive
38 | COc1ccc(C2=Nn3c(nnc3-c3ccncc3)SC2)cc1OC | inactive
39 | C/C(Cl)=C\Cn1c(N2CCCC2)nc2c1c(=O)n(C)c(=O)n2C | inactive
40 | CCOc1cc(/C=C(\CC(=O)O)c2nc3ccccc3s2)ccc1OC | inactive
41 | C=CCN1C(=O)CSc2ccc(C(=O)OCC)cc21 | inactive
42 | CC(NC(=O)C1CCCN1S(=O)(=O)c1ccc2c(c1)n(C)c(=O)c(=O)n2C)c1ccccc1 (stereo unspecified) | inactive
43 | N#CCCN(Cc1ccccc1)C(=O)c1cccs1 | inactive
44 | CNc1nc(Cl)nc2c1ncn2-c1ccccc1 | inactive
45 | COc1ccc(CCN2CC(=O)NC(=O)C2)cc1OC | inactive
46 | CCOC(=O)Cn1c(=O)n(Cc2ccccc2)c(=O)c2cccnc21 | inactive
47 | COc1ccc(S(=O)(=O)Nc2ccc3c(c2)OCO3)cc1OC | inactive
48 | C[C@@H]1O[C@H](C2CCCC2)CC2=C1C(=O)OC(C)(C)O2 | inactive

Row | SMILES | outcome
49 | CCOc1ccc(C(=O)OCC(=O)Nc2cc(C)on2)cc1OCC | inactive
50 | COc1ccc(S(=O)(=O)N2CCOCC2)cc1NC(=O)COc1ccccc1 | inactive
51 | COc1cc(C(C(=O)NC2CCCC2)N(Cc2ccco2)C(=O)c2snc(C(N)=O)c2N)cc(OC)c1OC (stereo unspecified) | inactive
52 | N#CN=CN1CC=C(c2ccc(Cl)cc2)CC1 | inactive
53 | CC(=O)Nc1sc(C)c(C)c1C(=O)OCC(=O)Nc1cc(S(C)(=O)=O)ccc1Cl | inactive
54 | CCOC(=O)c1cc(CC)sc1NC(=O)COC(=O)c1cnccn1 | inactive
55 | COc1ccc(CCNCc2cc3ccc(C)cc3[nH]c2=O)cc1OC | inactive
56 | COc1cc(OC)c(OC)cc1CCC(C)NC(=O)Cc1ccccc1 (stereo unspecified) | inactive
57 | COc1cc2c(cc1OC)-c1cc(Nc3ccc(N(C)C)cc3)nc(=O)n1CC2 | inactive
58 | COc1ccc(N2CC(NS(=O)(=O)c3cccs3)CC2=O)cc1OC (stereo unspecified) | inactive
59 | CCOC(=O)Cn1nc(-c2ccccc2)c(-c2ccccc2)nc1=O | inactive
60 | O=C(O)c1ccc(-c2nc(-c3ccccc3)c(-c3cccs3)[nH]2)cc1 | inactive
61 | O=C(Cc1c[nH]c2ccccc12)N[C@@H](Cc1c[nH]c2ccccc12)C(=O)O | inactive
62 | Cc1ccc(S(=O)(=O)N(C)c2nc3ccccc3n3c(C(C)C)nnc23)cc1 | inactive
63 | C=CCc1cccc(/C=N/NC(=O)CCC(=O)Nc2ccc(C)cc2)c1O | inactive
64 | O=C(N/N=C/c1cc(Cl)ccc1O)c1ccc(Br)cc1 | inactive
65 | COc1ccc(-c2nnc(-c3cccs3)o2)cc1OC | inactive
66 | CC(=O)c1cccc(N(CC(=O)NC2CCCCC2)C(=O)Cn2nnc(-c3ccccc3)n2)c1 | inactive
67 | CCCCOc1ccc(-c2nnn(CC(=O)c3c[nH]c4ccccc34)n2)cc1 | inactive
68 | Cc1ccc2c(c1)C=CC(C#N)N2C(=O)c1ccccc1 (stereo unspecified) | inactive
69 | CC(=O)N1CCN(c2nc(-c3cccs3)nc3ccccc23)CC1 | inactive
70 | CN[C@H]1C[C@@H](c2ccccc2)N(C(C)=O)C[C@H]1CO | inactive
71 | CCOC(=O)N1CCN(S(=O)(=O)c2ccc3c4c(cccc24)C(=O)N3)CC1 | inactive
